Bioassay records (PubChem)
Sampled rows, rich in hits. Any-hit rate of the full collection: about 4.1%.
BoNT A protease – inhibitors of Botulinum neurotoxin A light chain protease. multiplex microsphere protease substrate cleavage, flow cytometry. inhibition, % at 10 µM. 360,000 tested, 0.17% active; further: plate controls were buffer without enzyme for full effect and enzyme alone for no effect
Anthrax LF inh2 – anthrax lethal factor protease inhibition. P15917. multiplex microsphere protease cleavage assay, LF. inhibition, % at 10 µM. 360,000 tested, 0.12% active. AID 588501; further: plate controls were buffer without enzyme for full effect and enzyme alone for no effect
Bead autofluor – flagged as autofluorescent in microsphere protease counterscreen; compound autofluorescence counterscreen, microsphere flow cytometry; hits give high values; fluorescence intensity (no concentration beside the values); 360,000 tested, 3.1% active; in the data active means fluorescence intensity above about 16000; inconclusive means no clear call, values can overlap the other calls
DUSP3 inh – DUSP3 (human) phosphatase inhibition; P51452; recombinant VHR phosphatase, pNPP absorbance; inhibition, % at 13.3 µM; AID 1654; 290,000 tested, 0.52% active; in the data active means inhibition above about 50%
Target sequence (P51452 whole entry, looked up): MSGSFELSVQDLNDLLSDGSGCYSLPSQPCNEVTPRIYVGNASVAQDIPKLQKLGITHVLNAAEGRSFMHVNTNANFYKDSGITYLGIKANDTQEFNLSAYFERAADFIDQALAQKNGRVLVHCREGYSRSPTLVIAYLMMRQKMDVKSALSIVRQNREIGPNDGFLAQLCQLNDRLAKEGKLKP
BoNT-F LC inh – BoNT F light chain protease inhibition | 360,000 tested, 0.22% active | inhibition, % at 10 µM | Multiplex microsphere protease cleavage assay, flow cytometry; in the data active means inhibition above about 35%, passing the limit was not always enough; inconclusive means no clear call, values can overlap the other calls; further: plate controls were buffer without enzyme for full effect and enzyme alone for no effect
MazF activator – increases E. coli MazEF RNase cleavage of RNA; FAM/BHQ RNA-DNA oligo cleavage fluorescence, 5 h; P0AE70; AID 504720; 350,000 tested, 0.32% active; activation, % at 20 µM; in the data active means activation above about 50%
Target sequence (P0AE70 whole entry, looked up): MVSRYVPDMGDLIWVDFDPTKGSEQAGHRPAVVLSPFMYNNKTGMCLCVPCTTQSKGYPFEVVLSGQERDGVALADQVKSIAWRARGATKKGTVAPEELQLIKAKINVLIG
Active calls of the source: *; ? = inconclusive; . = no result given. Unless noted, no stated cut-off is given here; in the data, active means inhibition above about 30%; inconclusive means no clear call, values can overlap the other calls; inactive means below that.

SMILES | BoNT A protease | Anthrax LF inh2 | Bead autofluor | DUSP3 inh | BoNT-F LC inh | MazF activator
CN(C)c1ccc(/C=N/N(CCO)C2=NS(=O)(=O)c3ccccc32)cc1 | -0.3 | 6.6 | 3775 | 13.0 | ? | -570.0
CC(C)c1ccc(/C=C2\CC/C(=C\C=N\N(C)C)C2=O)cc1 | 0.0 | -10.0 | 8046 | -8.3 | 0.4 | -8.9
COc1ccc(CCNC(=O)COc2cc(=O)n(C)c3ccccc23)cc1OC | -0.4 | -1.9 | 2266 | 16.5 | -3.1 | 0.0
Cc1ccc(S(=O)(=O)N2CCN(C(=O)COC(=O)COc3ccccc3)CC2)cc1 | 0.5 | -0.7 | 20093* | 27.5 | 1.7 | 5.2
O=C(CSc1ccccn1)N1CCN(c2ccc(Cl)cc2)CC1 | ? | -1.0 | 21847* | 2.0 | 2.6 | 1.9
Cc1ccc(C)c(S(=O)(=O)NCc2ccc(C(=O)N3CCOCC3)cc2)c1 | -0.9 | -1.3 | 4640 | 7.4 | -6.1 | -11.8
COc1ccccc1NC(=O)c1ccc(NC(=O)Cc2n[nH]c(=O)c3ccccc23)cc1 | 0.3 | -0.7 | 5272 | 18.6 | 2.7 | 72.1*
Cc1ccc(C(=O)Nc2ccc3c(c2)OCO3)o1 | -0.1 | -1.1 | 2804 | -2.0 | -10.8 | 0.5
COc1ccc(S(=O)(=O)N2CCC(C(=O)NC3(C)CCS(=O)(=O)C3)CC2)cc1OC (stereo not drawn) | -3.5 | 7.3 | 4920 | . | -12.5 | 1.5
CCN1C(=O)/C(=C2/SC(C)=C(C)N2CC)SC1=S | 2.0 | -4.2 | 4231 | 20.8 | 10.6 | 75.7*
CCCCCCn1c(C(C)NC(=O)c2ccco2)nc2ccccc21 (stereo not drawn) | -0.2 | -0.8 | 4309 | 54.3* | ? | 6.6
N#CCCN(Cc1ccccc1)C(=S)NC(=O)c1ccccc1 | ? | -1.0 | 21936* | -7.3 | 2.4 | -6.6
O=C(NCc1ccco1)c1ccc2sc([C@@H]3O[C@H](CO)[C@H](O)[C@H](O)[C@H]3O)nc2c1 | -0.2 | -0.9 | 3504 | . | -1.6 | .
Clc1ccc(OCc2nc(-c3ccccn3)n[nH]2)cc1 | 0.4 | -2.2 | 19968* | -1.0 | -1.2 | -20.2
C[C@@H]1CN([C@@H](C)CO)C(=O)CCCn2nncc2CO[C@@H]1CN(C)C(=O)CCC(F)(F)F | -0.4 | -8.6 | 2882 | . | 0.7 | 1.2
COc1cc(CCC(=O)N2CCN(c3ccc([N+](=O)[O-])cc3)CC2)cc(OC)c1OC | 0.4 | -2.8 | 3624 | 56.9* | 4.1 | 3.0
Cc1cc2c(c(=O)n1CCc1ccccc1)C(c1ccco1)C(C#N)=C(N)O2 (stereo not drawn) | -0.9 | -1.2 | 23680* | -17.1 | -1.9 | -14.7
CC(C)N1CC(C(=O)Nc2cc(Cl)cc(Cl)c2)CC1=O (stereo not drawn) | -4.3 | 9.1 | 4255 | 4.1 | ? | -12.1
NNc1ccc2c(C(F)(F)F)cc(C(F)(F)F)nc2n1 | -1.0 | -7.1 | 4799 | 8.5 | -5.0 | 9.8
Cc1csc(NC(=O)c2ccc(Br)s2)n1 | 0.1 | -2.3 | 5758 | 8.0 | -3.4 | 2.9
Cn1c(O)c(N=NC(=O)CNC(=O)c2ccccc2)c2cc(Br)ccc21 | -0.6 | -2.8 | 4527 | 42.9 | -1.0 | -4.0
CCC(=O)Oc1c(C(=O)CC)cc2c(C)cc(=O)oc2c1C | 1.0 | -0.4 | 7504 | -9.9 | 12.6 | -4.2
NC(=O)C1CCN(c2ccc(S(=O)(=O)N3CCCCC3)cn2)CC1 | -0.1 | 0.8 | 3452 | 5.2 | -3.4 | -2.5
COc1ccc(Cl)cc1CNC[C@H]1O[C@@H](n2cnc3c(=O)[nH]c(N)nc32)[C@H](O)[C@@H]1O | -0.1 | 3.4 | 5874 | . | -1.6 | .
CC1=CC(=O)N(c2cccc(C(F)(F)F)c2)C1c1ccc(Cl)cc1 (stereo not drawn) | 0.9 | -1.5 | 23466* | -4.3 | -0.8 | -2.6
SMILES | BoNT A protease | Anthrax LF inh2 | Bead autofluor | DUSP3 inh | BoNT-F LC inh | MazF activator
CCC(=O)N1CCC1(C)C(=O)Nc1cnc2ccccc2c1 (stereo not drawn) | 0.3 | 5.8 | 3810 | . | 2.8 | .
O=C(NC(=S)Nc1ccccc1N1CCCC1)c1ccc(-c2cccc([N+](=O)[O-])c2)o1 | ? | -12.0 | 19601* | -10.1 | -0.2 | 8.9
CCOC(=O)Cc1csc(NC(=O)CSc2nnc(-c3ccc(NS(=O)(=O)CC)cc3)o2)n1 | 2.1 | 2.7 | 21681* | . | 2.6 | -3.7
O=C(O)c1ccc(S(=O)(=O)Nc2ccc3c(c2)OCCO3)cc1 | -3.8 | 31.2* | 3498 | -34.8 | ? | 1.3
CCOC(=O)C1CCN(C(=O)c2ccc3c(c2)OCO3)CC1 | 2.0 | -1.1 | 22950* | 1.5 | 2.0 | 2.4
COc1cc([C@@H]2C[C@H]3CN(c4ccccc4)C(=O)[C@]34CCCN24)cc(OC)c1OC | -2.0 | -2.3 | 9522 | 3.9 | 5.0 | -22.6
CCc1cc(C)cc(OCCOc2ccccc2/C=N/NC(C)=O)c1 | -1.4 | 8.2 | 4334 | 4.9 | ? | 7.1
CCOc1ccccc1NC(=O)COc1cccc(-n2cnnn2)c1 | -2.1 | -2.4 | 23672* | . | -3.5 | 4.4
CCOC(=O)N(C)c1ccc(C(O)(C(=O)OCC)C(F)(F)F)cc1 (stereo not drawn) | -1.1 | -1.2 | 22785* | 19.1 | -0.5 | 0.7
CCC12CSc3nc(Cl)ccc3N1C(=O)C(=O)N2C (stereo not drawn) | 2.5 | ? | 3598 | 28.9 | 39.8* | 0.1
Cc1ccc2c(C)c(C(=O)NCCN3CCOC3=O)oc2c1C | -0.9 | 2.3 | 5887 | 10.5 | -2.0 | -3.0
Cc1c(NC(=O)C(C)OC(=O)c2ncc(Cl)c(Cl)c2Cl)c(=O)n(-c2ccccc2)n1C (stereo not drawn) | 4.3 | -2.3 | 5025 | . | -9.6 | 4.3
Cc1ccc(NC(=O)c2oc3ccccc3c2NC(=O)c2ccc3c(c2)OCO3)cc1 | 4.8 | 0.4 | 20506* | 23.2 | 4.2 | -3.1
CCCCCCn1cc(CN2CC(N3CCN(C4CCN(C)CC4)CC3)CS2(=O)=O)nn1 (stereo not drawn) | 0.0 | -2.6 | 4533 | . | 5.6 | .
Cc1cc(NC(=O)CSc2n[nH]c(-c3ccc(Cl)cc3Cl)n2)no1 | 1.9 | -2.6 | 4663 | . | 7.7 | -2.9
C=C(C)CSc1nnc(-c2ccc(OC)cc2)n1N | 1.3 | 0.8 | 19732* | 13.1 | 0.7 | 2.3
OCCNc1nc(C2CC2)nc2c1nnn2Cc1ccccc1Cl | ? | 0.0 | 23293* | 25.9 | -1.5 | 1.8
COC(=O)c1cc(Cl)c(NC(=O)c2cc(OC)c(OC)c(OC)c2)cc1OC | 2.2 | 2.3 | 21669* | 1.2 | 0.2 | 6.8
CC(C)Oc1cccc(C(=O)C2CCCN(C(=O)CCc3cnn(C)c3)C2)c1 (stereo not drawn) | -3.8 | 0.1 | 4874 | 17.5 | -4.8 | -2.4
CCOC(=O)Cn1c(-c2ccc(Cl)nc2)nc2ccccc21 | -1.4 | 1.9 | 22764* | 14.0 | -0.9 | -4.1
Cc1ccc(-c2nc(S(=O)(=O)c3ccccc3)c(SCC(=O)NCC3CCCO3)o2)cc1 (stereo not drawn) | 0.8 | 4.4 | 6213 | -9.5 | -5.2 | 6.6
COc1ccccc1C(=O)NCCC(=O)N1CC=C(c2ccccc2)CC1 | 2.2 | -0.6 | 4120 | . | 2.2 | 0.1
O=C(OCCCN1CCCC1)C1(c2ccccc2)CCCC1 | ? | -2.4 | 24071* | -1.4 | -5.1 | 6.5
Cc1ccc(CNC(=O)CN2C(=O)NC3(CC(C)CC(C)(C)C3)C2=O)cc1 (stereo not drawn) | 1.2 | 2.2 | 8554 | . | 2.9 | 5.9
